# Results reported in ChEMBL document CHEMBL3988442, “University of Dundee, Small-Polar-MMV Screening Library” (2021).
# Screen size: about 67,000 compounds; about 300 (0.45%) showed an effect of 50% or more. This excerpt belongs to a sample that is enriched for strong results.
# Target: Polyketide synthase Pks13 (Mycobacterium tuberculosis (strain ATCC 25618 / H37Rv)) (UniProt I6X8D2)
# Assay: Mycobacterium tuberculosis Polyketide synthase 13 Thioesterase (PKS13)
# Type: functional
# Parameters: scale not given: in the data most compounds retested in dose-response had high values
# Conditions: 30 µM
# Polyketide synthase Pks13 (Mycobacterium tuberculosis (strain ATCC 25618 / H37Rv)), sequence (I6X8D2 whole entry): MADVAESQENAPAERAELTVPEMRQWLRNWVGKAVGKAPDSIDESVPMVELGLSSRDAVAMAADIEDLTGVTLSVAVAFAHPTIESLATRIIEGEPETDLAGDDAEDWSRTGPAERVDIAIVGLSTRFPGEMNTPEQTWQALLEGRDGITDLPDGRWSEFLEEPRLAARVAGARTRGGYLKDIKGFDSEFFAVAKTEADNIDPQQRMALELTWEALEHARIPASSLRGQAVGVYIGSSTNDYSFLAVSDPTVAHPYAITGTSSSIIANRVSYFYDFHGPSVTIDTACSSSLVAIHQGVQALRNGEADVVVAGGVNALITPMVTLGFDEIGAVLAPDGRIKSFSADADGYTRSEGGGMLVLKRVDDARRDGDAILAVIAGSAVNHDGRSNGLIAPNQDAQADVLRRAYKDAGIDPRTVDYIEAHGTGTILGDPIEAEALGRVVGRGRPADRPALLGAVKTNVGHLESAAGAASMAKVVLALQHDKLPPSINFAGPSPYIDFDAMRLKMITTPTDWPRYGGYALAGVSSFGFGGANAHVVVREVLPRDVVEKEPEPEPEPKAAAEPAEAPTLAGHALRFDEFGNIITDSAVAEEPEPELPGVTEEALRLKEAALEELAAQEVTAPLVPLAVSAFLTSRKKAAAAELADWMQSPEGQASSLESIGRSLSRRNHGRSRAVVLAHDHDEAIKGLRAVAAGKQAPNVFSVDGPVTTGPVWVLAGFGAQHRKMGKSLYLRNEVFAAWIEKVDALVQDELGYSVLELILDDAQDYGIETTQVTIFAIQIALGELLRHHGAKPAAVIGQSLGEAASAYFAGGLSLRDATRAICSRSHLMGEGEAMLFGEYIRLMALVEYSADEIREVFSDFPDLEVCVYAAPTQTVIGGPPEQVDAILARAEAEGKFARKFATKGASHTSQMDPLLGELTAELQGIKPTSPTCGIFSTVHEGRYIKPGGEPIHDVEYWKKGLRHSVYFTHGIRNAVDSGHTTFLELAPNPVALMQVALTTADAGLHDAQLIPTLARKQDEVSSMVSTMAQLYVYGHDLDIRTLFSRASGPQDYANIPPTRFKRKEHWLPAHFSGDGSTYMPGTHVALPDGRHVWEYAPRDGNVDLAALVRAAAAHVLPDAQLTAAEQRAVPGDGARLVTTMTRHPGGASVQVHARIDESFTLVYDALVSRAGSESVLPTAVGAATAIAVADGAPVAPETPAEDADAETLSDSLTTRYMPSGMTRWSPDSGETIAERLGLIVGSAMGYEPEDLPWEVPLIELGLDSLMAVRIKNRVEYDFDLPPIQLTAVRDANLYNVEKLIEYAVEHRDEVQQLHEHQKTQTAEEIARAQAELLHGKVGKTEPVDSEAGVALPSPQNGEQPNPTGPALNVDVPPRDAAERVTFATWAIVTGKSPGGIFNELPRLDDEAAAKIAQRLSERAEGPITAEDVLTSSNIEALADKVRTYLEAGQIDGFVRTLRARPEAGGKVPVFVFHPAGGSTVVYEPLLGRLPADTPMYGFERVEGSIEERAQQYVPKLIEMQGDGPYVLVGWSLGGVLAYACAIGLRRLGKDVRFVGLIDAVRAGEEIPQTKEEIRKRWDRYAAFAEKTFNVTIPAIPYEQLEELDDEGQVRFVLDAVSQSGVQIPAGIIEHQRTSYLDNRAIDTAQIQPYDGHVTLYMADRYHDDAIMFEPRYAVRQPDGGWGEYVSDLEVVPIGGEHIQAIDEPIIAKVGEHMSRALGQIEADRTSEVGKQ
row,Structure (SMILES),Percent Effect
1,Cc1cccc(-c2ccc(C(=O)NCC(C)(C)C(N)=O)c(=O)[nH]2)c1,57.5%
2,COCCN1CC[C@H]2CN(c3cc(OC)ncn3)C[C@@H]2C1=O,25.2%
3,Cc1cccc(COc2ccc(NC(=O)C(C)NC(N)=O)c(C)c2)c1 (stereo not drawn),53%
4,CS(=O)(=O)NC[C@]12COC[C@H]1CN(C(=O)c1ccncn1)C2,-5.6%
5,CC(CN1CCCC1=O)NC(=O)c1ccc(-c2ccco2)[nH]c1=O (stereo not drawn),73%
6,Cc1ccc(N2CC[C@H]3O[C@@H](C(=O)N4CCCCO4)CC[C@H]32)nn1,14.6%
7,CN(C)C(=O)c1cc2c(nc1NCC1CC1)CCNCC2,-20.1%
8,CC(C)NC(=O)[C@@H]1CN(C(=O)C2CC2)C[C@]12Cc1ccccc1C(=O)N2,52.6%
9,CC(C)c1nc(CN(C)C2CCN(CCS(C)(=O)=O)C2)no1 (stereo not drawn),-22.6%
10,CCc1cc(C(=O)N2CCC(c3cc4ncccc4cn3)CC2)no1,-21.6%
11,CNC(=O)[C@@]12CCCN(c3ncccn3)[C@@H]1CN(c1ncc(C)cn1)C2,-27.3%
12,CCS(=O)(=O)N1C[C@@H](C(=O)NC(C)C)[C@@]2(Cc3ccccc3C(=O)N2)C1,9.59%
13,Cc1nnsc1C(=O)N1CC[C@H](c2ccccc2)[C@@H]2[C@H]1CCCCN2C,56.9%
14,O=C(c1ccc(COc2ccccc2Cl)o1)N1N=CCC1(O)C(F)(F)F (stereo not drawn),37.5%
15,O=C([C@@H]1COC[C@H]2CN(CC3CCCC3)C[C@H]21)N1CCOCC1,-31.7%
16,O=C(c1ccsc1)N1CCN2C[C@H](OCc3ccccn3)C[C@H]2C1,-2.94%
17,COCc1noc(-c2ccc(N(C)Cc3cc(C)no3)nc2)n1,-8.23%
18,NC(=O)N1CCCC(C(=O)N2CCN(c3nsc4ccccc34)CC2)C1 (stereo not drawn),-37.1%
19,O=C(Cc1cccc(F)c1)N1CCN2C[C@H](Oc3cncnc3)C[C@H]2C1,-1.46%
20,CCN1C[C@H]2CCN(C(=O)NC3CCCC3)CC[C@H]2S1(=O)=O,-17.8%
21,Cc1nn(C)cc1-c1ccnc(N(C)Cc2ccc(F)cc2)n1,-13.2%
22,O=C1CN([C@@H]2CC[C@@H](NS(=O)(=O)c3ccccc3)[C@H]2O)CCN1,0.207%
23,CCOC(=O)[C@]12CCCN(Cc3nccs3)C[C@H]1CN(CC(C)C)C2,-5.86%

row,Structure (SMILES),Percent Effect
1,CC1CN(C(=O)c2cc(=O)[nH]c3ccc(F)cc23)CCO1 (stereo not drawn),6.5%
2,COc1cccc(-c2cc(NCC(=O)O)nc3[nH]ccc23)n1,58.3%
3,O=C(c1cnccn1)N1C[C@@H]2CC[C@H](C1)N(S(=O)(=O)c1cccnc1)C2,56.1%
4,CC(=O)N1CCCC1c1cccc(Cc2ccccc2F)n1 (stereo not drawn),-41.9%
5,CC(=O)c1cccc(NS(=O)(=O)c2cc(C)c(C(=O)O)s2)c1,11.7%
6,CCNc1ncc(-c2cc(-c3ccn(C)c3)nc(N)c2C#N)cn1,5.42%
7,Cn1cc(-c2cc(C(F)F)n3nc(CCC(=O)O)nc3n2)cn1,51.2%
8,c1ccc2oc(CCCN3CCCC3Cn3cncn3)nc2c1 (stereo not drawn),-10.8%
9,Cc1cnn(CC2CCCN2Cc2cc(=O)n3cccc(C)c3n2)c1 (stereo not drawn),-5.2%
10,Cc1nc(C)n(C2CCCN(C(=O)c3ccccc3C)C2)n1 (stereo not drawn),-12.6%
11,CNC(=O)c1cc2c(nc1NCC1CC1)CCNCC2,81.7%
12,CC(CNS(=O)(=O)CCCC#N)c1ccsc1 (stereo not drawn),-31.9%
13,O=C(O)[C@]12CCCN(Cc3ccccn3)[C@@H]1CCN(c1cnccn1)C2,95.4%
14,Cc1cccc(CN2C[C@H](OCc3csc(C)n3)[C@H]3COC[C@H]32)n1,-2.96%
15,O=C(NC[C@H]1C[C@@H]2CN(C(=O)c3ccno3)C[C@@H]2O1)C1CCC1,-26.6%
16,N#Cc1cccnc1N1CCCC(CO)(Cc2cccc(Cl)c2)C1 (stereo not drawn),96.8%
17,CCC(CC)CN1C[C@@H]2OCCN(Cc3cnn(C)c3)[C@@H]2C1,-3.42%
18,CC(=O)N1C[C@@H](c2ccsc2)[C@@H]2CN(Cc3ccccc3C)CC[C@@H]21,-7.95%
19,O=C(COCc1ccccc1Cl)N1CCN(c2ccc(Br)cn2)CC1,63.1%
20,Cc1cc(C)n(-c2cncc(NCCNC(=O)C(C)(C)C)n2)n1,27%
21,CCS(=O)(=O)N1CC[C@H]2OCC[C@@]2(c2nnc(C)o2)C1,-32.8%
22,CCc1ccc(CN2CCN(Cc3ncc[nH]3)[C@H]3CS(=O)(=O)C[C@H]32)nc1,-7.95%
23,Cc1cccc2cc(CNCCCN3CCOCC3)c(=O)[nH]c12,-21.5%

row,Structure (SMILES),Percent Effect
1,COc1ccccc1CN1C(=O)O[C@@H]2CN(c3ccccn3)C[C@@H]21,4.73%
2,c1ccc(CN2CCN3C[C@H](Oc4cccnc4)C[C@H]3C2)nc1,-35.4%
3,O=C(O)c1csc(S(=O)(=O)Nc2cccc(OC(F)F)c2)c1,24.7%
4,Cn1cnc(-c2nc(C(=O)NC3CC3)c3ccccn23)c1,113%
5,O=C([C@@H]1COC[C@H]2CN(C3CCOCC3)C[C@H]21)N1CCCO1,35.9%
6,Cc1csc(CNc2cnc3c(c2)c(C)nn3C)n1,54.4%
7,Fc1cnc(N2C[C@@H](OCC3CCOCC3)[C@H]3OCCC[C@H]32)nc1,-17.1%
8,Cc1cc(S(=O)(=O)Nc2cccc(I)c2)sc1C(=O)O,70%
9,O=C(c1ccc(F)cc1)N1C[C@@H]2CN(c3ncccn3)C[C@@H]2C1,-16.8%
10,CN1CCC(NC(=O)c2cc(Br)cc(Cl)c2O)C1=O (stereo not drawn),11.6%
11,Cc1nc(-c2ccc(Cl)s2)sc1C(=O)NCCS(N)(=O)=O,54%
12,O=C(NCCc1ccccc1)N1C[C@H]2C[C@H](C(=O)N3CCCC3)[C@@H](C1)O2,-28.3%
13,CCNC(=O)c1nnc2ccc(N3CCOCC3)cc2n1,48.2%
14,CN(C)c1ccc(CN2C[C@H]3CC[C@@H]2CN(C2CCOCC2)C3)cn1,-33%
15,Cc1nc(C)n(C2CCCN(C(=O)c3nc(C)n4ccccc34)C2)n1 (stereo not drawn),93.6%
16,Cn1ccc(C(=O)N2CCN(c3ncccn3)CC2)cc1=O,11.1%
17,N#Cc1cc2c(=O)n(CC(O)C(F)(F)F)ccc2[nH]c1=O (stereo not drawn),-25.1%
18,O=c1[nH]c(NCCO)nc2c1C1(CCCCC1)Cc1ccccc1-2,-23%
19,Cc1ncc(C(=O)OCC2CCN(c3ccccc3)C2)s1 (stereo not drawn),39.2%
20,CC(NC(=O)NC1CC1)c1nc(-c2ccccc2)cs1 (stereo not drawn),-2.19%
21,CC1(C(=O)NCc2cccnc2Oc2ccc(F)cc2F)CCCNC1 (stereo not drawn),-16.5%
22,CCCOc1ccc(Cl)cc1CNc1ncnc2oc(C)nc12,78.9%
23,O=S(=O)(c1ccccc1)N1C[C@@H]2CCCCN(Cc3cccs3)[C@@H]2C1,-1.03%

row,Structure (SMILES),Percent Effect
1,Cc1cnc(N2C[C@@H]3[C@@H](C2)OCC(=O)N3CCN(C)C)nc1,3.47%
2,O=C1[C@@H]2CCN(CC3CCOCC3)C[C@@H]2OCCN1c1ccccc1,-30.7%
3,CN(C)c1nccc(-c2cnc(N(C)C)[nH]c2=O)n1,16.6%
4,CC(C)C(=O)N1CCN(C(=O)c2cscn2)[C@H]2CS(=O)(=O)C[C@H]21,-12.2%
5,CC1(C)OCC(CNC(=O)c2cnn(-c3cc(Cl)ccc3Cl)c2N)O1 (stereo not drawn),-5.14%
6,O=C(OCC1CCN(c2ccccc2)C1)c1cscn1 (stereo not drawn),62.9%
7,CNC(=O)c1cc2c(nc1NCC(C)C)CCN(c1ncccn1)CC2,16.7%
8,Cc1cnc(N2CCCC3(COCCN(c4nccs4)C3)C2)nc1 (stereo not drawn),-20.9%
9,O=c1[nH]c(NC2CCCC2)nc2nccc(-c3cccs3)c12,72.5%
10,CCCN1C[C@H]2CC[C@@H]1CN(C(=O)Cc1c(C)nc(CC)[nH]c1=O)C2,-18.4%
11,Cc1nnc([C@@H]2CC[C@@H]3[C@@H](CCN3Cc3ccccn3)O2)o1,-21.9%
12,CSCc1ccc(N2CCC(C(O)CC(C)C)CC2)nc1 (stereo not drawn),6.3%
13,COCCN1CCCC2(CCN(c3nccc4ccccc34)C2)C1=O (stereo not drawn),10.3%
14,Cc1cccc(CO[C@@H]2CC[C@H]3[C@H]2OCCN3Cc2nccs2)n1,-27.1%
15,CN(C)c1ncc2c(n1)C1(CCN(Cc3ccccc3)C1)COC2 (stereo not drawn),-6.74%
16,CNC(=O)c1cc2c(nc1NCC(C)C)CCN(S(=O)(=O)C1CC1)CC2,-13.9%
17,CC(C)c1cc(CN2CCC(N)CC2)no1,11.6%
18,O=C(Nc1nc2c(s1)CN(S(=O)(=O)C1CC1)CC2)c1ccc(Cl)s1,13.8%
19,CN1CCN(C(=O)[C@@H]2CCO[C@@H]3CCN(c4ncccn4)C[C@@H]32)CC1,-7.46%
20,Cc1nc(C)n(C2CCCN(C(=O)c3cc4ccccc4n3C)C2)n1 (stereo not drawn),-20.9%
21,CN(C)C[C@@H]1CCC[C@@H]2CN(c3cccnc3)C[C@@H]21,-20.9%
22,CCCc1ccc(C(=O)N2CCc3c(nc(C)nc3N(C)C)C2)cc1,6.78%
23,CC(C)(C)OCCN1CCCC1c1nc(Cc2ccc(F)cc2)no1 (stereo not drawn),74.9%

row,Structure (SMILES),Percent Effect
1,CC(=O)NC1CCCN(C(=O)NCc2ccc(-c3ccn[nH]3)cc2)C1 (stereo not drawn),-5.89%
2,CCC(CNC(=O)CNC(C)=O)Oc1cccc(F)c1 (stereo not drawn),-7.54%
3,Cc1ccc(CC(=O)N2CC[C@@H]3NC(=O)CC[C@@H]32)cc1,-1.54%
4,CN(CC(N)=O)C(=O)c1cc(Cl)c(Cl)n1C,-6.47%
5,Cc1noc([C@@H]2C[C@H]3OCC[C@H]3N(S(=O)(=O)c3ccccc3)C2)n1,-2.66%
6,CSc1ccccc1CN1C[C@H]2C(=O)N(CC3CC3)C[C@@]2(C(=O)O)C1,-23%
7,Cc1cnn(CC2CCCN2Cc2cc(=O)n3cc(C)ccc3n2)c1 (stereo not drawn),99.9%
8,COc1ccc2c(c1)c(-c1nc(N(C)C)ncc1CN)cn2C,-8.95%
9,COCCN1C[C@@H]2CN(Cc3ccoc3)CCC[C@]2(C(=O)O)C1,-27.8%
10,Cc1noc(CNc2ccc(CC(=O)N3CCSCC3)cc2)n1,70.3%
11,Cc1cc(C(=O)NCCN2CCC(C)CC2)nn1C(C)(C)C,-8.5%
12,Cc1cc(-c2cnn(CCNC(=O)c3cnn(C)c3)c2C2CC2)on1,-12.5%
13,O=C(c1cc(-c2ccco2)nc2c(Cl)cccc12)N1CCS(=O)(=O)CC1,-5.09%
14,c1cncc(OC[C@@]23CCO[C@@H]2CCN(Cc2cccs2)C3)c1,12.4%
15,CCCn1nnc(NCc2ccc(-c3ccc(Br)cc3)o2)n1,50.3%
16,CNc1ncc(CN(C)C(=O)c2cccc(-n3cnnc3)c2)cn1,-1.45%
17,CC(C)C(=O)N1CCC(n2nc(-c3ccco3)ccc2=O)CC1,0.602%
18,O=C(Cc1ccccn1)N1CCN2C[C@H](Oc3cccc(F)c3)C[C@H]2C1,-20.8%
19,CN1C(=O)[C@H]2CC[C@@H]1CN(c1ncnc3ccsc13)C2,38.1%
20,O=C1CN([C@@H]2CC[C@@H](NS(=O)(=O)c3ccccc3F)[C@H]2O)CCN1,-2.59%
21,CCOC1CCN(CCc2nc(-c3cccc(Cl)c3)no2)CC1,8.68%
